# Several values for one entry are separate records, joined by “and”; a condition that tells them apart may be missing. Equal entries are not always repeated.
# Tests used:
# [1] = tested on: Epidermal growth factor receptor (Homo sapiens), P00533 [T790M]; details: at 1 µM
# [2] = tested on: Epidermal growth factor receptor (Homo sapiens), P00533 [L858R,T790M]; details: at 0.1 µM
# [3] = tested on: Epidermal growth factor receptor (Homo sapiens), P00533 [L858R,T790M]; details: at 1 µM
# [4] = target: Ephrin type-A receptor 2 (Homo sapiens) (UniProt P29317); details: at 0.1 µM
# Chain of Ephrin type-A receptor 2 (Homo sapiens) (P29317 whole entry): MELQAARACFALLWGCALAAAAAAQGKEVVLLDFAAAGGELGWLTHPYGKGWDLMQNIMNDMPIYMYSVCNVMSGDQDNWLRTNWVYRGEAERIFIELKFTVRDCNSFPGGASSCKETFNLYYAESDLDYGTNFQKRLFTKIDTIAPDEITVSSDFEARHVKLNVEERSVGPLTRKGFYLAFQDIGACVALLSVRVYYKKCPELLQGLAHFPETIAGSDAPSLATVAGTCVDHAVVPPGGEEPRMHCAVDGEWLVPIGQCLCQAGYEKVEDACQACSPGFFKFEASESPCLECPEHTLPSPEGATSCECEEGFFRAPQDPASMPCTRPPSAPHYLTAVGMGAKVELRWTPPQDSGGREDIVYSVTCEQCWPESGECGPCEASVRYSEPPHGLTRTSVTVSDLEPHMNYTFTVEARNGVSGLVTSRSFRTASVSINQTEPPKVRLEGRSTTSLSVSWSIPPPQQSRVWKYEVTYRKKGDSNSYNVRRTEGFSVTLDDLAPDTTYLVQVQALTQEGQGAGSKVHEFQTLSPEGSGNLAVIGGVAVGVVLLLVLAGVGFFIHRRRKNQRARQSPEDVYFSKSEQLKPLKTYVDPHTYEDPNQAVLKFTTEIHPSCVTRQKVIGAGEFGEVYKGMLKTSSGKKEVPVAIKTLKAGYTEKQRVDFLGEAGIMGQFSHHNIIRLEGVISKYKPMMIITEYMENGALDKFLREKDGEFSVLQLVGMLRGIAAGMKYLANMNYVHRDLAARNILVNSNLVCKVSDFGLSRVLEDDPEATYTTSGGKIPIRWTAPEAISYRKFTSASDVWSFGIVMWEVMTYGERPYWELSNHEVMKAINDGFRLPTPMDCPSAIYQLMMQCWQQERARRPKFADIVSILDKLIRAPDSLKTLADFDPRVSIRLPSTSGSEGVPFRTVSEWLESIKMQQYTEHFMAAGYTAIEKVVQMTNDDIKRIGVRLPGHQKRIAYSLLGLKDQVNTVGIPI
# [5] = target: Ephrin type-A receptor 2 (Homo sapiens) (UniProt P29317); details: at 1 µM
# [6] = target: T1, Ephrin type-A receptor 3 (Homo sapiens) (UniProt P29320); details: at 0.1 µM
# T1 sequence (whole entry): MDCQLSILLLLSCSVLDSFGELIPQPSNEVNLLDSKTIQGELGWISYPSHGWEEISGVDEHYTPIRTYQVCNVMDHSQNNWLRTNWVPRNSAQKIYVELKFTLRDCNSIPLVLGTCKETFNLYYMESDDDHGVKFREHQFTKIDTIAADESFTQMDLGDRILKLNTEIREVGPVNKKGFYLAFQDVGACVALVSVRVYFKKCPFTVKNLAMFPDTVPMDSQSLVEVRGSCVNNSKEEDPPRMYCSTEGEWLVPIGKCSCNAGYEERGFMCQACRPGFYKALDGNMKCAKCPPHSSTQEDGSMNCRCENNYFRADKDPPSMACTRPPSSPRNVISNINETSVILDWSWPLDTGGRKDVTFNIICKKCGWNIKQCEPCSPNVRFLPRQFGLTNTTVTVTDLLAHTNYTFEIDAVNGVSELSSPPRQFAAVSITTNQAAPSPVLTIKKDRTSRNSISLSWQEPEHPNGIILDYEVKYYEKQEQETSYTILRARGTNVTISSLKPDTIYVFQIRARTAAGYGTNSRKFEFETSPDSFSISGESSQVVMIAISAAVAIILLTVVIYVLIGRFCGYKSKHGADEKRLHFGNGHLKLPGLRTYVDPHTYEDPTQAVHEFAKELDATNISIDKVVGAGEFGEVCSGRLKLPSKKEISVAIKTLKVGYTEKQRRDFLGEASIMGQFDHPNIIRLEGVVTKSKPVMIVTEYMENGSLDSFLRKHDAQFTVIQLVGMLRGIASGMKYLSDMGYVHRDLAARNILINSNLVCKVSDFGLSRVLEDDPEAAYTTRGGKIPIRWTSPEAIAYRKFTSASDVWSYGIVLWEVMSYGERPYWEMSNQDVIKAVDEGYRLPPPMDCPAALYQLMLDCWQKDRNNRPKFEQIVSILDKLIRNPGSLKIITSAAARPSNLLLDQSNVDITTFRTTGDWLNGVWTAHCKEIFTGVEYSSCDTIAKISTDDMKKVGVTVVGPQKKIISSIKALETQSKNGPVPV
# [7] = target: T1, Ephrin type-A receptor 3 (Homo sapiens); details: at 1 µM
# [8] = target: Ephrin type-A receptor 4 (Homo sapiens) (UniProt P54764); details: at 0.1 µM
# Chain of Ephrin type-A receptor 4 (Homo sapiens) (P54764 whole entry): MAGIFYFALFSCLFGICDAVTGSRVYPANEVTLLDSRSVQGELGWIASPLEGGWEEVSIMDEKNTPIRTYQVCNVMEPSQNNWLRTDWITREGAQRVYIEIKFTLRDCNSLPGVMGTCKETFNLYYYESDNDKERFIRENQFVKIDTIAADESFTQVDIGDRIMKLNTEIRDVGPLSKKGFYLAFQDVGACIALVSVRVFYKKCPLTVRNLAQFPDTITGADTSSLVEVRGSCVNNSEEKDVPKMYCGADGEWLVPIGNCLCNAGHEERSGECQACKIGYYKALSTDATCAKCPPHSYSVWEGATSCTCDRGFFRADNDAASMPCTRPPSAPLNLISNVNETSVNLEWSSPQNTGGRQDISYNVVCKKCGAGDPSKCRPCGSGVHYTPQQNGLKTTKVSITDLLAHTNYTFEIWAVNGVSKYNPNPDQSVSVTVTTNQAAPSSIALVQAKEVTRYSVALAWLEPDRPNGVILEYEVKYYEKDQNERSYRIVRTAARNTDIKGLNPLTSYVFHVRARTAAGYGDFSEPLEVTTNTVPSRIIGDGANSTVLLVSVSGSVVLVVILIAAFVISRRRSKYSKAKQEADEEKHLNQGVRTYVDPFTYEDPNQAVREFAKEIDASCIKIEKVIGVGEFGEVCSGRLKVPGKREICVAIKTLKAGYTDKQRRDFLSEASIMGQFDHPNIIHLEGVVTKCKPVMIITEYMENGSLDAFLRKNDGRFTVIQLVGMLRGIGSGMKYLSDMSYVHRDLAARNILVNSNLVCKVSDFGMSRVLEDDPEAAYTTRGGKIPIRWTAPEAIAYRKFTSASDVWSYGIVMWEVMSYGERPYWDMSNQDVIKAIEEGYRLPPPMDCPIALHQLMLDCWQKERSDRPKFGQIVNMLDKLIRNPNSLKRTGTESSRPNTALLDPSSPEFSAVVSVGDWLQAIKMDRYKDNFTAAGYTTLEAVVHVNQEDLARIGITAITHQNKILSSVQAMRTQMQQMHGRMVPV
# [9] = target: Ephrin type-A receptor 4 (Homo sapiens) (UniProt P54764); details: at 1 µM
# [10] = target: T2, Ephrin type-B receptor 2 (Homo sapiens) (UniProt P29323); details: at 0.1 µM;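 also: reported as mean inhibition of EPHB2, from the GSK PKIS dataset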
# T2 sequence (whole entry): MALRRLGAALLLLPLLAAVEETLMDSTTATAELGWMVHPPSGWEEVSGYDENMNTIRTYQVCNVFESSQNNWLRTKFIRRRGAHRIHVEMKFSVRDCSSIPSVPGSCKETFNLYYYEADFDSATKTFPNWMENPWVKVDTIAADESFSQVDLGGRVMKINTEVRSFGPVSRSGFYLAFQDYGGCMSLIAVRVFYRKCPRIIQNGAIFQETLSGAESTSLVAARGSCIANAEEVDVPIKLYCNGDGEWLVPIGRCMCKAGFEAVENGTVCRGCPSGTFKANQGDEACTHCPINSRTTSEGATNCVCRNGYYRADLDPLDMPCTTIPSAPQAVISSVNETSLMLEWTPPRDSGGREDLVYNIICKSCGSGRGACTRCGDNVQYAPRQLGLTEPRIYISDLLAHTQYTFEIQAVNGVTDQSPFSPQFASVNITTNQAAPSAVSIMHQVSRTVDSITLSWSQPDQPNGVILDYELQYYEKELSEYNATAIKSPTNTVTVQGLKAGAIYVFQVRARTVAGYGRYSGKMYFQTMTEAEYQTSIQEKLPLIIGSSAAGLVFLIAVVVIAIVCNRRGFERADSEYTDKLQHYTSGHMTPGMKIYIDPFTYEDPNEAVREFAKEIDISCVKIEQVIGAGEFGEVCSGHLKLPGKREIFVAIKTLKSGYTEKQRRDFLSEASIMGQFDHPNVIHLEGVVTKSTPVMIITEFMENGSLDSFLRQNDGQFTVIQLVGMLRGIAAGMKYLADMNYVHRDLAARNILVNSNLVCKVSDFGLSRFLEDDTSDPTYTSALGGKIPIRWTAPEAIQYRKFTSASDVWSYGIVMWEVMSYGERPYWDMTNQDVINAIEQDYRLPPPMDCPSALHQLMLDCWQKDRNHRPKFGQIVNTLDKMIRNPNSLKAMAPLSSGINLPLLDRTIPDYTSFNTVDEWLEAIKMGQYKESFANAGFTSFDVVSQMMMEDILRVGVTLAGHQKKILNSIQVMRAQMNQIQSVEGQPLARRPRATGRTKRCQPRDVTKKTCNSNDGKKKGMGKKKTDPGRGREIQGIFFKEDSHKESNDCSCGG
# Chain of Epidermal growth factor receptor (Homo sapiens), P00533 [L858R,T790M] (P00533 whole entry T790M/L858R, looked up): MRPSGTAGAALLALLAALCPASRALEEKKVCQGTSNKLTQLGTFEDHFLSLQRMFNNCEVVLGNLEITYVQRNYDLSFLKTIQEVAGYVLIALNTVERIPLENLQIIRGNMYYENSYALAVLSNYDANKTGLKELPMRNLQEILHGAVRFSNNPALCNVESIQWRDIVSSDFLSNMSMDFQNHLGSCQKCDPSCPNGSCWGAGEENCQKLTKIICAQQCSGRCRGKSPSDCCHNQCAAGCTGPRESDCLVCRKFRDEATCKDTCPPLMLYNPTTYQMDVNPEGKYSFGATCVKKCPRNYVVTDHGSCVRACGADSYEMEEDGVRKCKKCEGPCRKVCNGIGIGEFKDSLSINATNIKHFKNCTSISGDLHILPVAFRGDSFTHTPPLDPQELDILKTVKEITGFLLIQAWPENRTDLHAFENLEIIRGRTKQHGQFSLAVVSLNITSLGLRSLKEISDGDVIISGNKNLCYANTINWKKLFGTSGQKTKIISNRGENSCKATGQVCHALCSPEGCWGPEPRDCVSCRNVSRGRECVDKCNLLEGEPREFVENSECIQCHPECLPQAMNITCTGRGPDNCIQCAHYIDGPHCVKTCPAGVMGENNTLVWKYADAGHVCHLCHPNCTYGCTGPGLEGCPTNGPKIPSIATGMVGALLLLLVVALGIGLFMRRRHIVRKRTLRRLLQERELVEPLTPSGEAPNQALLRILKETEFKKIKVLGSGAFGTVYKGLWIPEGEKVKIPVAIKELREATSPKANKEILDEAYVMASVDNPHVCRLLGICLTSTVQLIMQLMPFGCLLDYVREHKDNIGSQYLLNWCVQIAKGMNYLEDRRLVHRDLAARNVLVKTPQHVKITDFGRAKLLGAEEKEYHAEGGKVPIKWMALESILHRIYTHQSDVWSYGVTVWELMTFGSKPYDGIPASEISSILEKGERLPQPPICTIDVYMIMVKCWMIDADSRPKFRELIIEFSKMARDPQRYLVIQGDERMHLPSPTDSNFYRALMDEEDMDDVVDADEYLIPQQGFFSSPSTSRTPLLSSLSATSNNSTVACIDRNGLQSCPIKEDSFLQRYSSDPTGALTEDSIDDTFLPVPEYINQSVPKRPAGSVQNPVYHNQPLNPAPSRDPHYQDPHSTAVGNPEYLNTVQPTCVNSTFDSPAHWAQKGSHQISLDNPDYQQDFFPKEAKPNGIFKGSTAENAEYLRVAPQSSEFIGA
# Chain of Epidermal growth factor receptor (Homo sapiens), P00533 [T790M] (P00533 whole entry T790M): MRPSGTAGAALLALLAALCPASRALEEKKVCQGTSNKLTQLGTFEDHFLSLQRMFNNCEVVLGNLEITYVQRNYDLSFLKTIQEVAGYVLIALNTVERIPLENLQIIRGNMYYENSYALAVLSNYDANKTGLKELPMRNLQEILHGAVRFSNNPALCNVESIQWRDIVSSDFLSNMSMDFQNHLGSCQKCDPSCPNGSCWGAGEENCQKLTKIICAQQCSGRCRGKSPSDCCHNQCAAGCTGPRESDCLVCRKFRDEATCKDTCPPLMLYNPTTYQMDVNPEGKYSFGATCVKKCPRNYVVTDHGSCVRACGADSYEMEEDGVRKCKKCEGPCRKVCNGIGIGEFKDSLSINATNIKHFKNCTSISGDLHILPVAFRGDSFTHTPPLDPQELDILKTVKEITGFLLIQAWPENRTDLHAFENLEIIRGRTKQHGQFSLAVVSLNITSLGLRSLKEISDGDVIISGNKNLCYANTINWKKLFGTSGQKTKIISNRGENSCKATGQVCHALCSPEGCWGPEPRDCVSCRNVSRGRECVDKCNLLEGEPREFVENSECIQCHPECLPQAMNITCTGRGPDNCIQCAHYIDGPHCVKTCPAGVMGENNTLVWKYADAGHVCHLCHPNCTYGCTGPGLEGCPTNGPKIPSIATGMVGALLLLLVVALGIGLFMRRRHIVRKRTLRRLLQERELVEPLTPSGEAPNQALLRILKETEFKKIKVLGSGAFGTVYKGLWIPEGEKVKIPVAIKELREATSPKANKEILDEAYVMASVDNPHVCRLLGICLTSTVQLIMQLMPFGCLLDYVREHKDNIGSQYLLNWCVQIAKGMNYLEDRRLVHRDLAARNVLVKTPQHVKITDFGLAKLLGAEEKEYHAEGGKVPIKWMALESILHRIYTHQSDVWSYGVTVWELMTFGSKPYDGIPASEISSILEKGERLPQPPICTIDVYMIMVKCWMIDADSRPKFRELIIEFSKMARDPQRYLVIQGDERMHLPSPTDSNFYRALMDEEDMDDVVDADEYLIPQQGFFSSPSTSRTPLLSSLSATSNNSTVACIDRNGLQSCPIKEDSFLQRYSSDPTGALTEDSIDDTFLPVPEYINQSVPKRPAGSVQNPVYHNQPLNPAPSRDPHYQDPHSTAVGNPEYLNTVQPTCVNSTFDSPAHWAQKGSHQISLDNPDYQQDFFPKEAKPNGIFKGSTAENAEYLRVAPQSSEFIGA
Compound,inhibition [1],inhibition [2],inhibition [3],inhibition [4],inhibition [5],inhibition [6],inhibition [7],inhibition [8],inhibition [9],inhibition [10]
COc1ccccc1-c1cc(/C=C2\C(=O)Nc3ncc(Br)cc32)cc(Br)c1O,1.53%,1.24%,4.48%,1.75%,3.18%,4.45%,5.49%,9.58%,6.4%,6.05%
Cc1c2ccc(N(C)c3ccnc(Nc4cccc(S(N)(=O)=O)c4)n3)cc2nn1C,3.28%,2.62%,13.1%,-1.48%,2.19%,0.79%,2.97%,8.51%,14.2%,5.88%
Fc1cccc(COc2ccc(Nc3ncncc3C#Cc3ccccc3)cc2Cl)c1,3.85%,3.98%,5.02%,4.2%,0.3%,4.46%,4.68%,9.27%,13.1%,8.04%
NC(=O)c1ccc2c(-c3ccnc(NCCCO)n3)c(-c3ccc(F)cc3)nn2c1,2.72%,4.41%,6.91%,2.54%,7.54%,5.24%,7.21%,11.8%,29.7%,9.21%
COc1cc(Nc2ncc(-c3ccccc3)o2)cc(OC)c1,1.99%,0.93%,0.21%,2.21%,2.39%,3.02%,8.57%,8.98%,13.7%,8.98%
Cn1c(-c2nonc2N)nc2cnccc21,0.67%,-1.07%,-0.94%,1.97%,1.07%,6.89%,4.47%,7.88%,4.19%,4.59%
CS(=O)(=O)CCNCc1ccoc1-c1ccc2ncnc(Nc3ccc(OCc4ccccc4)cc3)c2c1,4.58%,-0.19%,-0.52%,-2.48%,-2.19%,0.44%,2.32%,4.33%,6.25%,4.8%
CCCNc1cccc(-n2ncc3c(N/N=C/c4ccncc4)ncnc32)c1,5.14%,1.81%,2.7%,3.57%,5.31%,3.09%,3.12%,4.65%,17.4%,-1.54%
O=C(O[C@H]1CN[C@H](C#Cc2cc3ncnc(Nc4ccc(OCc5cccc(F)c5)c(Cl)c4)c3s2)C1)N1CCOCC1,18%,4.1%,9.08%,1.93%,1.46%,5.97%,4.01%,10.4%,12.3%,7.71%
COC(=O)Nc1nc2cc(Oc3ccc(NC(=O)Nc4ccccc4)cc3)ccc2[nH]1,2.64%,-2.44%,2.14%,2.42%,3.37%,4.93%,1.33%,8.86%,11.2%,5.01%
Nc1nccc(-c2c(-c3ccc(F)cc3)ncn2C2CCNCC2)n1,-1.82% and -1.43%,-3.77% and -2.58%,-3.38% and 2.32%,-1.11% and -2.31%,-3.3% and -3.19%,-5.79% and -0.55%,-3.63% and 1.63%,-7.34% and 0.75%,-6.76% and 4.23%,-3.07% and 5.6%
O=C(O[C@H]1CN[C@H](C#Cc2cc3ncnc(Nc4ccc5c(ccn5Cc5cc(F)ccc5F)c4)c3s2)C1)N1CCOCC1,50.3%,4.66%,9.08%,0.75%,0.06%,4.84%,4.4%,6.87%,3.19%,5.25%
O=C(O[C@H]1CN[C@H](C#Cc2cc3ncnc(Nc4ccc5c(cnn5Cc5ccccc5)c4)c3s2)C1)N1CCOCC1,9.06%,-5.39%,-1.26%,-1.74%,-2.68%,-0.31%,0.9%,-0.59%,1.79%,-3.66%
Fc1ccc(Nc2nccc(-c3c(-c4ccc(C(F)(F)F)cc4)nn4ncccc34)n2)cc1F,0.77%,-1.9%,0.06%,2.87%,0.53%,2.83%,3.84%,5.7%,1.99%,8.38%
COc1cc(N2CCN(C(C)C)CC2)ccc1Nc1nc(Nc2cccc3ncccc23)c2cc[nH]c2n1,10.3%,1.03%,35.2%,-1.62%,-2.47%,0.15%,3.49%,0.21%,0.38%,5.06%
COC(=O)Nc1nc2ccc(Oc3ccc(NC(=O)Nc4cc(C(F)(F)F)ccc4F)cc3)cc2s1,-0.72%,1.64%,-2.5%,63.5%,93.5%,51.3%,68.4%,83.3%,86.1%,74.1%
NS(=O)(=O)c1ccc(N/N=C2\C(=O)Nc3ccc(C(=O)NCc4ccncc4)cc32)cc1,5.2%,0.1%,2.72%,1.72%,1.75%,4.4%,3.58%,8.7%,15%,4.03%
COc1cc(N2CCN(C(C)C)CC2)ccc1Nc1nc(Nc2cccc(F)c2C(=O)O)c2cc[nH]c2n1,24.9%,9.68%,48.9%,0.65%,-0.38%,2.98%,6.01%,8.47%,11.2%,9.96%
Nc1ncnc2occ(-c3ccc(NC(=O)Nc4cc(C(F)(F)F)ccc4F)cc3)c12,-0.24% and 0.54%,0.74% and 1.93%,0.23% and -1.52%,22.4% and 1.32%,80.5% and 57%,,43.8% and 25.2%,,77.2% and 77.9%,55.4% and 55.7%
